# High-throughput results deposited in PubChem BioAssay by National Center for Advancing Translational Sciences (NCATS).
# Pf growth 96h = inhibits malaria parasite growth, 96 h; P. falciparum luciferase reporter growth, 96 h; Potency, µM (top dose mostly 28.7 µM), for inactives: top-dose activity change, negative = inhibition, most hits filed as inhibitors; 6.9% of 320,000 active; AID 504834
#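 Cell-based qHTS: luciferase-tagged P. falciparum in erythrocytes (2% hematocrit, 0.05% parasitemia final) incubated with compounds for 96 hours, 37 C, 5% CO2; luciferase detection reagent then added and luminescence measured.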
# Vaccinia mCherry = inhibitors of vaccinia virus infection (mCherry reporter signal) | Vaccinia virus mCherry reporter infection, fluorescence | Potency, µM (highest dose often 36.5 µM), inactives show at the top dose activity change, negative = inhibition, hits mostly inhibitors | 0.63% of 310,000 active | AID 720579; calls by dose curve; tested in A549 cells; note: nearly all actives have a fitted effect of over 35% in size
# Pf growth 48h = P. falciparum growth inhibition at 48 hours (one generation). P. falciparum luciferase growth in erythrocytes, 48 h. Potency, µM (highest dose often 28.7 µM), inactives show at the highest dose activity change, negative = inhibition, hits mostly inhibitors. 5.9% of 310,000 active. AID 504832
#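 Parasite viability was followed by luminescence of a genomically integrated firefly luciferase. Cultures held 0.1% parasitemia at 2% hematocrit (final), incubated under 5% CO2 at 37 C.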
# Vaccinia Venus = inhibitors of vaccinia virus (Venus reporter); Vaccinia virus Venus reporter expression, fluorescence; Potency, µM (doses to about 36.5 µM), for the others: at the highest dose activity change, negative = inhibition, hits mostly inhibitors; 0.46% of 330,000 active; AID 720580; calls by dose curve; tested in A549 cells; note: nearly all actives have a fitted effect of over 30% in size
# AMA1 RON2 block = disrupts binding of P. falciparum AMA1 to RON2. AlphaScreen AMA1-biotinylated RON2 peptide binding. Potency, µM (top dose mostly 58.2 µM), for the others: at the top dose activity change, negative = inhibition, actives largely listed as inhibitors. 0.2% of 360,000 active;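 note: 0% = vehicle wells and -100% = peptide control; nearly all actives have a fitted effect of over 45% in size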
#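 AMA1 (3D7) with his tag at 25 nM final met compounds first, then biotinylated RON2 peptide at 25 nM; detection used donor plus acceptor beads, 10 µg/mL apiece, read by AlphaScreen after 30 min at room temperature.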
# The depositor's hits bear a star; i = inactive; ? = inconclusive; · = not tested or not shown; [ ] = another dose, or the depositor's remark. Most compounds without a hit are left out; they make up all but 8.7% or so of the library. Unless noted, calls come from the whole dose curve; as a rule, active = well fitted curve in the direction sought with a large enough effect; inconclusive = small, poorly fitted or top-dose-only effect, or another doubt; inactive = no such curve, though single readings can be large; an effect the other way counts as inactive or inconclusive. Unless noted, % is set by controls: 0 for no effect and ±100 for the full control effect; potency is the fitted concentration of half-maximal effect.
SMILES,Pf growth 96h,Vaccinia mCherry,Pf growth 48h,Vaccinia Venus,AMA1 RON2 block
Cc1ccnc2nc(C(=O)Nc3cc(Cl)ccc3N3CCOCC3)nn12,0.23µM*,·,0.15µM*,-16%,-8%
COc1ccccc1N1CCN(C(=O)CSc2nc(-c3ccc(C(C)C)cc3)no2)CC1,·,?,·,-29%,·
C=C1[C@@H](O)[C@H](CC(C)C)N(Cc2ccccc2Br)S1(=O)=O,·,?,·,10µM*,8%
O=C1N(Cc2cccnc2)C[C@@H]2C[C@@H](c3ccc(-c4ccccc4)cc3)N3CCC[C@@]123,?,-23%,12µM*,-5%,-14%
COc1ccc(CN2C(=O)N(c3ccc(F)cc3)C(=O)C2CC(=O)Nc2ccccc2)cc1 (centres undefined),·,-14%,·,-10%,·
COC(=O)c1c(SC)nc2ccccc2c1OCc1ccc(C)cc1,·,-10%,·,-5%,·
C=CCn1c(SCC(=O)c2c(N)n(C)c(=O)n(C)c2=O)nnc1-c1ccccc1F,?,·,26%,·,-2%
COC(=O)CCCNC(=O)CC1C(=O)NCCN1Cc1ccoc1 (centres undefined),13µM*,i,32%,-9%,-2%
N#C/C(=C\c1c(N(Cc2ccccc2)Cc2ccccc2)nc2ccccn2c1=O)C(N)=O,?,-28%,4.7µM*,-23%,0%
COc1cccc(NC(=O)c2c(C)nn(-c3ccccc3)c2Cl)c1,4.7µM*,·,32%,·,-5%
CSC1=NC(NCCCO)c2c(sc3c2CC(C)(C)OC3)N1 (centres undefined),9.3µM*,·,?,·,6%
CCOC(=O)C1=C(c2ccccc2)OC(N)=C(C#N)C1C1CCCCC1 (centres undefined),·,·,8%,-22%,-6%
CCc1cc2c(NCCC(=O)O)ncnc2s1,12µM*,-2%,18%,7%,-7%
CC(C)Sc1cc(N2CCCC2)nc(-c2ccccc2)n1,?,·,?,-14%,8%
CCOC(=O)C1CCN(Cc2nnc(-c3ccccc3C)o2)CC1,12%,i,-5%,-10%,12%
COc1ccc(C(CNC(=O)c2ccccc2C)N2CCCC2)cc1 (centres undefined),-18%,·,·,·,-4%
CCCCCCOC(=O)/C=C/c1c(C)[nH]c(=O)[nH]c1=O,66%,·,9.3µM*,-7%,4%
COc1cc(C(=S)N2CCOCC2)ccc1OS(=O)(=O)c1ccc(NC(C)=O)cc1,20%,i,14%,-1%,3%
COc1ccc(C2=NOC(C(=O)Nc3ccc4c(c3)OCO4)C2)cc1OC (centres undefined),-7%,-14%,-22%,-3%,8%
Cc1ccc2nc(N(Cc3cccnc3)C(=O)COc3ccccc3)sc2c1,·,i,·,-14%,·
CC(NC(=O)C1CCCN(C(=O)c2ccc(Cl)cc2)C1)c1cccc(C(F)(F)F)c1 (centres undefined),?,·,13µM*,·,0%
Cc1cc2nc(-c3cccc(NC(=O)COc4ccc(C(C)C)cc4)c3)oc2cc1C,·,-13%,·,-9%,·
COC(=O)c1scc(C)c1N/N=C(\C)c1ccc(F)cc1F,2.1µM*,·,·,-3%,3%
CCOc1cccc2cc(S(=O)(=O)c3ccccc3F)c(=O)oc12,·,-8%,·,5%,·
COc1ccc(-c2cc(=O)c3ccccc3[nH]2)cc1,?,18%,?,-17%,-5%
SMILES,Pf growth 96h,Vaccinia mCherry,Pf growth 48h,Vaccinia Venus,AMA1 RON2 block
COc1ccc(C)cc1S(=O)(=O)N(CC(=O)NC1CCCC1)c1ccc(F)cc1,9.3µM*,-14%,41%,-21%,0%
CCc1ccc(N(CC)C(=O)c2cc3c(=O)oc4ccc(C)cc4c3s2)cc1,·,-1%,·,1%,·
CCCCNC(=O)c1onc(CSc2nc3ccccc3[nH]2)c1C(=O)NCCCC,3.3µM*,-4%,1.5µM*,-17%,-5%
O=S(=O)(c1ccc2ccccc2c1)n1nc(-c2ccco2)nc1NCc1ccc(F)cc1,·,2%,·,-5%,·
O=C(NO)c1ccc(C(=O)N(C2CCCCC2)C2CCCCC2)cc1,6%,·,3.3µM*,·,46%
Brc1cccc(CNc2nc3ccccc3n2CCN2CCCCC2)c1,12µM*,·,?,·,-5%
CCOc1ccc(NS(=O)(=O)c2cnc(Cl)c(Cl)c2)cc1,-2%,?,2%,13µM*,12%
CCOc1ccccc1CN1CCNC(=O)C1CC(=O)NCc1cc(C)n(C)n1 (centres undefined),2.1µM*,-11%,-10%,-11%,27%
CCc1nc2c(c(=O)[nH]1)C(CC)(CC)Cc1ccccc1-2,-4%,i,0%,-7%,-14%
Cc1cccc(N(Cc2ccccc2)C(=O)Cc2ccc(S(=O)(=O)N3CCOCC3)s2)c1,?,-8%,13µM*,-19%,-26%
C=C1C(=O)C=C[C@]2(C)C[C@@H]3OC(=O)[C@](C)(O)[C@H]3C[C@@H]12,15µM*,?,12µM*,?,1%
COc1ccc(-c2noc(C3CCCN(S(=O)(=O)c4cccc(Cl)c4C)C3)n2)cc1OC (centres undefined),?,·,13µM*,·,-7%
O=C(COc1ccc(Cl)cc1)OCc1cc(=O)n2nc(-c3cccs3)sc2n1,·,-9%,·,-11%,·
COc1cccc(C(=O)NN2c3ccccc3CCc3ccccc32)c1,13µM*,-13%,9.3µM*,-26%,-14%
Cc1ccc(CN(C#N)c2nc(C)cc(C)n2)cc1,?,-9%,-5%,-18%,-9%
O=C(c1c[nH]c(C(=O)C(Cl)(Cl)Cl)c1)c1ccccc1Br,?,-6%,13µM*,4%,4%
CCCOc1ccc(CCc2n[nH]c(=S)n2Cc2ccccc2)cc1,2%,·,5.9µM*,·,76%
COC(=O)C(NS(=O)(=O)c1ccc(N2CCCC2=O)cc1)c1ccccc1 (centres undefined),?,i,12%,-10%,10%
COc1ccc(N2CC(NC(=O)COc3ccc(F)cc3)CC2=O)cc1OC (centres undefined),·,-7%,·,-5%,·
COc1cccc(NC(=O)Cc2cccs2)c1,33%,·,7%,-15%,4%
O=C1CSc2ccc(S(=O)(=O)N3CCN(c4ccccc4)CC3)cc2N1,14%,·,-26%,·,-3%
CCOC(=O)C1CCN(C(=O)C2CCN(C3=NS(=O)(=O)C(c4ccc(C)c(C)c4)=C3C)CC2)CC1,·,-9%,·,-7%,·
CCc1cccc(CC)c1NC(=S)NCCc1ccc(O)c(O)c1,?,·,?,·,68%
